High-throughput results as filed in PubChem BioAssay.
Shown are actives, neighbours in structure and some others; about 9.9% of the full set was active somewhere.
Tau ThT inhib: inhibitors of human tau fibril formation, thioflavin T binding | P10636 | recombinant tau K18 P301L, heparin-induced fibrillization, ThT fluorescence | Potency, µM (series often up to 57.4 µM), usual class: inhibitors | 270,000 tested, 2.1% active; further: nearly all actives have a fitted effect of over 55% in size
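Tau K18 P301L fragment (15 uM unlabeled plus 0.24 uM Alexa 594-labeled) in 100 mM sodium acetate pH 7 with compound, fibrillization induced by 20 uM heparin for 6 hr at 37 C. Thioflavin T (30 uM) added, fluorescence read after 1 hr (ex 450, em 510 nm).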
ALDH1A1 block: ALDH1A1 (human) enzyme inhibition. Purified ALDH1A1, NADH fluorescence, propionaldehyde substrate. Potency, µM (series often up to 75.3 µM), hits mostly inhibitors. 220,000 tested, 7.3% active. AID 1030; active means well fitted inhibition curve with a large enough effect, not every such curve was filed as active; inconclusive means small, poorly fitted or top-dose-only effect, or another doubt; inactive means no such curve, though single readings can be large or run the other way
Target sequence (P00352 whole entry, looked up): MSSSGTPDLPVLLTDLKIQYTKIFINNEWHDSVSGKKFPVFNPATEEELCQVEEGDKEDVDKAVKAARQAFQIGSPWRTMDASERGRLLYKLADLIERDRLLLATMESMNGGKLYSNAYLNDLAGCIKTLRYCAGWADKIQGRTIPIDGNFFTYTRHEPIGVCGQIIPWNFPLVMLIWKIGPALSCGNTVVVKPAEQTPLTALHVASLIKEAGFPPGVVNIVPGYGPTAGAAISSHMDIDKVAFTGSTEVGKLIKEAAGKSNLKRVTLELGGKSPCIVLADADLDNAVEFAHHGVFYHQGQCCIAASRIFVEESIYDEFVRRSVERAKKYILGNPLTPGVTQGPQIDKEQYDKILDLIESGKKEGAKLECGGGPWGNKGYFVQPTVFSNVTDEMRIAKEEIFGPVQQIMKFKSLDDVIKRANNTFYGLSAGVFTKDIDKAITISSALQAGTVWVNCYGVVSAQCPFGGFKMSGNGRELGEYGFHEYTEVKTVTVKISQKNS
HPGD block: inhibitors of human 15-hydroxyprostaglandin dehydrogenase (HPGD). Potency, µM, hits mostly inhibitors. AID 894. purified HPGD, NADH fluorescence kinetic, PGE2 substrate. 150,000 tested, 4.3% active. P15428; active means well fitted inhibition curve with a large enough effect, not every such curve was filed as active; inconclusive means small, poorly fitted or top-dose-only effect, or another doubt; inactive means no such curve, though single readings can be large or run the other way
Target sequence (P15428 whole entry, looked up): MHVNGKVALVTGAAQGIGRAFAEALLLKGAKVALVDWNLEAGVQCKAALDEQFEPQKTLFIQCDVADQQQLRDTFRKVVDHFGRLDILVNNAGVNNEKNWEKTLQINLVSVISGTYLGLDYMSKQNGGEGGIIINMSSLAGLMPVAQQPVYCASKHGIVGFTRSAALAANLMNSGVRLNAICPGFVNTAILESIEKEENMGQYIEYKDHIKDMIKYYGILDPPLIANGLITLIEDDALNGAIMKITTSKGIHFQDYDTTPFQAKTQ
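20 nM HPGD preincubated 15 min at room temperature with compound in 50 mM Tris-HCl pH 8, 0.01% Tween 20. Started with 1 mM NAD+ and 30 uM prostaglandin E2; NADH fluorescence (360/450 nm) read 5 times over 30-s intervals, last minus first.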
Tau FP inhib: blocks human tau fibril formation measured by polarization. 280,000 tested, 0.39% active. K18 P301L tau heparin fibrillization, Alexa594 FP, 6 h. P10636. Potency, µM (top dose mostly 57.7 µM), most hits filed as inhibitors; further: nearly all actives have a fitted effect of over 55% in size
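Human K18 P301L fragment (15 uM unlabeled plus 0.24 uM Alexa 594-labeled) in 100 mM sodium acetate pH 7 with compound, aggregation induced by 20 uM heparin for 6 hr at 37 C. ThT (30 uM) added for 1 hr, then Alexa 594 FP read.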
KDM4E inh: blocks human JMJD2E demethylase activity; JMJD2E catalytic domain, FDH-coupled NADH fluorescence (FDH is formaldehyde dehydrogenase); Potency, µM (titrated, usually from 57.1 µM), most hits filed as inhibitors; 230,000 tested, 1.6% active; AID 2147; active means well fitted inhibition curve with a large enough effect, not every such curve was filed as active; inconclusive means small, poorly fitted or top-dose-only effect, or another doubt; inactive means no such curve, though single readings can be large or run the other way; further: nearly all actives have a fitted effect of over 50% in size
Tau fluor counter: counter-screen for tau fibril formation inhibitors; tau K18 P301L Alexa594 fluorescence, heparin fibrillization; Potency, µM (series often up to 57.7 µM); 280,000 tested, 0.93% active; further: nearly all actives have a fitted effect of over 55% in size
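Human tau K18 P301L (15 uM unlabeled, 0.24 uM Alexa 594-labeled) in 100 mM sodium acetate pH 7 with 20 uM heparin, 6 hr at 37 C. ThT 30 uM added, 1 hr ambient; Alexa 594 FP and total fluorescence read at 555/632 nm.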
A number is an active result; ! = repeats disagree; [ ] = another dose, or the depositor's remark. Unless noted, the call rests on the fitted dose curve; in most records, active means well fitted curve in the direction sought with a large enough effect; inconclusive means small, poorly fitted or top-dose-only effect, or another doubt; inactive means no such curve, though single readings can be large; an effect the other way counts as inactive or inconclusive.

How did COCc1c(C)cc(C)c(/C=N/O)c1C do in these assays?
Tau ThT inhib: inactive; ALDH1A1 block: inactive; HPGD block: 14µM; Tau FP inhib: inactive; KDM4E inh: inactive; Tau fluor counter: inactive

Results for N[C@H](C(=O)O)c1nn[nH]n1 ?
Tau ThT inhib: inactive; ALDH1A1 block: inactive; HPGD block: inactive; Tau FP inhib: inactive; KDM4E inh: 20µM; Tau fluor counter: inactive

How did COc1ccc(NS(=O)(=O)c2ccc3c(c2)CCCN3C(=O)C2CCC2)cc1OC do in these assays?
Tau ThT inhib: inactive; Tau FP inhib: inactive; Tau fluor counter: inactive

Results for COc1ccccc1-c1cn[nH]c1-c1ccc(OCc2ccccc2F)cc1O ?
Tau ThT inhib: inactive; ALDH1A1 block: inactive; Tau FP inhib: inconclusive; KDM4E inh: inactive; Tau fluor counter: 10µM[quencher]

Results for COc1ccc(OC)c2c1C(=O)C(Cl)=C(Cl)C2=O ?
Tau ThT inhib: 4.47µM; Tau FP inhib: 17.8µM; KDM4E inh: inconclusive; Tau fluor counter: inconclusive

What do the screens show for `O=C(CSc1cn(CCNC(=O)c2cccs2)c2ccccc12)NC1CCCC1`?
Tau ThT inhib: inactive; ALDH1A1 block: inconclusive; HPGD block: 20µM; Tau FP inhib: inactive; KDM4E inh: inactive; Tau fluor counter: inactive

What do the screens show for `CCOc1ccc(C(=O)NC(=S)Nc2ccc(N3CCC(C)CC3)cc2)cc1[N+](=O)[O-]`?
Tau ThT inhib: inconclusive; ALDH1A1 block: 7.9µM; HPGD block: inactive; Tau FP inhib: inactive; KDM4E inh: inactive; Tau fluor counter: inconclusive

What do the screens show for `COc1ccc2c(Cl)c(-c3nnc4n3CCCCC4)sc2c1`?
Tau ThT inhib: inconclusive; ALDH1A1 block: inconclusive; HPGD block: 1µM; Tau FP inhib: inactive; KDM4E inh: inactive; Tau fluor counter: inactive

Results for Cc1ccc(-c2nc3sc(CCNS(=O)(=O)c4cc(F)ccc4F)c(C)n3n2)cc1 ?
Tau ThT inhib: inactive; Tau FP inhib: inactive; Tau fluor counter: inactive

Results for Cc1ccc(Cl)cc1N1CCN(CCCNc2ncnc3onc(-c4ccc(F)cc4)c23)CC1 ?
Tau ThT inhib: inactive; Tau FP inhib: inactive; Tau fluor counter: inactive

Results for CCc1oc(C(=O)O)cc1COC ?
Tau ThT inhib: inactive; ALDH1A1 block: inactive; HPGD block: inactive; Tau FP inhib: inactive; KDM4E inh: inactive; Tau fluor counter: inactive

How did Cc1c(C=O)c(Cl)n(C)c(=O)c1C#N do in these assays?
Tau ThT inhib: inconclusive; ALDH1A1 block: inactive; Tau FP inhib: inactive; KDM4E inh: 20µM; Tau fluor counter: inactive

What do the screens show for `Cc1cccc(-c2n[nH]c(=S)n2/N=C/c2cccs2)c1`?
Tau ThT inhib: inactive; Tau FP inhib: inactive; KDM4E inh: inactive; Tau fluor counter: inconclusive

Results for Cc1cc(=O)n(CCc2ccccc2)c(O)c1C#N ?
Tau ThT inhib: inconclusive; ALDH1A1 block: inactive; HPGD block: inactive; Tau FP inhib: inactive; KDM4E inh: 11µM; Tau fluor counter: inactive

What do the screens show for `Cc1cc(C)c(S(C)(=O)=O)c(Oc2cccc(Cl)c2)n1`?
Tau ThT inhib: inactive; ALDH1A1 block: inactive; HPGD block: inactive; Tau FP inhib: inactive; KDM4E inh: inactive; Tau fluor counter: inactive

How did COc1ccc(OC)c(-n2nnnc2SCC(=O)O)c1 do in these assays?
Tau ThT inhib: inactive; ALDH1A1 block: inactive; HPGD block: inactive; Tau FP inhib: inactive; KDM4E inh: inactive; Tau fluor counter: inactive

Results for CC1=NN(C(=O)Cc2ccc([N+](=O)[O-])cc2)C(O)(c2ccccc2)C1 (centres undefined) ?
Tau ThT inhib: inactive; ALDH1A1 block: inactive; HPGD block: inactive; Tau FP inhib: inactive; KDM4E inh: inactive; Tau fluor counter: inactive

How did Cc1onc(-c2ccccc2)c1CNS(=O)(=O)c1ccccc1[N+](=O)[O-] do in these assays?
Tau ThT inhib: inactive; ALDH1A1 block: 13µM; Tau FP inhib: inactive; KDM4E inh: inactive; Tau fluor counter: inactive

What do the screens show for `Cc1cccc(N2CCN(S(=O)(=O)c3ccc4c(c3)C(C(C)C)C(=O)N4)CC2)c1C` (centres undefined)?
Tau ThT inhib: inactive; Tau FP inhib: inconclusive; Tau fluor counter: inactive

What do the screens show for `CC(=O)n1c2ccccc2c2ccccc21`?
Tau ThT inhib: inactive; ALDH1A1 block: inactive; HPGD block: inactive; Tau FP inhib: inactive; KDM4E inh: inactive; Tau fluor counter: inactive

Results for CN(C)c1ccc(NC(=O)COC(=O)CCC(=O)c2ccc(F)cc2)cc1 ?
Tau ThT inhib: inconclusive; ALDH1A1 block: 10µM; HPGD block: inactive; Tau FP inhib: inactive; KDM4E inh: inactive; Tau fluor counter: inconclusive

How did COc1ccccc1/C=C/CN1CCCC(CO)(Cc2cccc(Cl)c2)C1 (centres undefined) do in these assays?
Tau ThT inhib: inactive; ALDH1A1 block: inconclusive; Tau FP inhib: inactive; KDM4E inh: inactive; Tau fluor counter: inactive

How did Cc1ccc2c(c1)c1c(n2C)-c2[nH]ncc2CC1 do in these assays?
Tau ThT inhib: inconclusive; ALDH1A1 block: inconclusive; HPGD block: inactive; Tau FP inhib: inactive; KDM4E inh: inconclusive; Tau fluor counter: 18µM[quencher]

What do the screens show for `COc1ccccc1Nc1nc(-c2sc(NC(=O)C(C)(C)C)nc2C)cs1`?
Tau ThT inhib: inconclusive; ALDH1A1 block: inconclusive; HPGD block: inactive; Tau FP inhib: inactive; KDM4E inh: inactive; Tau fluor counter: inconclusive

What do the screens show for `CC1CCN(C(=O)CSc2nc3ccccc3[nH]2)CC1`?
Tau ThT inhib: inactive; ALDH1A1 block: inconclusive; HPGD block: inactive; Tau FP inhib: inactive; KDM4E inh: inactive; Tau fluor counter: inactive

How did Cc1ccc(NC(=O)c2ccc(NCCN)c([N+](=O)[O-])c2)cc1 do in these assays?
Tau ThT inhib: 14µM; ALDH1A1 block: inconclusive; HPGD block: inactive; Tau FP inhib: inactive; KDM4E inh: inactive; Tau fluor counter: inactive

What do the screens show for `NCCSSCCN`?
Tau ThT inhib: 14µM; ALDH1A1 block: inactive[13.5 µM]; HPGD block: inactive; Tau FP inhib: inconclusive; KDM4E inh: inactive; Tau fluor counter: inactive

How did CCOc1ccc(CNC(=O)CCCn2nc(C)c3sc4ccccc4c3c2=O)cc1 do in these assays?
Tau ThT inhib: inactive; Tau FP inhib: inconclusive; Tau fluor counter: inactive

What do the screens show for `CCN(CC)C(=O)Cn1nnc(-c2ccc(C)o2)n1`?
Tau ThT inhib: inactive; ALDH1A1 block: 25.1µM; HPGD block: inactive; Tau FP inhib: inactive; KDM4E inh: inactive; Tau fluor counter: inactive

How did COc1ccccc1C(=O)NCc1ccccc1 do in these assays?
Tau ThT inhib: inactive; ALDH1A1 block: inactive; HPGD block: 11µM; Tau FP inhib: inactive; KDM4E inh: inactive; Tau fluor counter: inactive
